From PubChem BioAssay (Tox21)
Results filed as inconclusive are left out. Activity calls are given as the source filed them. Unless noted, calls come from the whole dose curve.

Tests used:
[1] = qHTS assay to identify small molecule agonists of the estrogen related receptor (ERR) signaling pathway from Tox21 library (AID 1224849); details: ERR reporter cell line, ONE-Glo luciferase, 18 h; at 92.4 µM (top of the series) unless noted; note: nearly all actives have a fitted effect of over 15% in size
Outline: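 ERR reporter cell line (NTP) seeded, rested 6 h at 37 C/5% CO2, then pinned with Tox21 compounds in DMSO. After 18 h at 37 C, ONE-Glo luciferase luminescence was read following 30 min at room temperature.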

[2] = A CellTox Green Cytotoxicity Assay to monitor cytotoxicity in HEK293 cells - 0 hour (AID 1224869; active = well fitted curve in the direction sought with a large enough effect in the repeat runs; an effect the other way counts as inactive or inconclusive; note: nearly all actives have a fitted effect of over 50% in size)
Outline: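 HEK293 cells premixed with CellTox Green dye were seeded at 600 cells/well and left 5 h at 37 C/5% CO2 before pin transfer of 23 nL compound in DMSO. Fluorescence from dye bound to dead-cell DNA was read during 40 h treatment.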

[3] = A CellTox Green Cytotoxicity Assay to monitor cytotoxicity in HepG2 cells - 8 hour (AID 1224890; active = well fitted curve in the direction sought with a large enough effect in the repeat runs; an effect the other way counts as inactive or inconclusive; note: nearly all actives have a fitted effect of over 45% in size; note: potency is the fitted concentration of half-maximal effect)
Outline: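 HepG2 cells were seeded together with the CellTox Green dye at 600 cells/well, left 5 h at 37 C/5% CO2, then given compounds in DMSO. Fluorescence from dye bound to dead-cell DNA was read repeatedly over 40 h of treatment at 37 C.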

[4] = qHTS assay to identify small molecule antagonists of the estrogen receptor alpha (ER-alpha) signaling pathway using the BG1 cell line in the presence of 0.1 nM 17-beta-estradiol - cell viability counter screen (AID 1259241; active = well fitted curve in the direction sought with a large enough effect in the repeat runs; an effect the other way counts as inactive or inconclusive; note: nearly all actives have a fitted effect of over 40% in size)
Outline: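 CellTiter-Fluor read (30 min, 37C) on ER-alpha/ERE-luc VM7Luc4E2 cells; 22 hr compound treatment; agonist 0.1 nM E2 final; same-well multiplex.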

[5] = qHTS assay to identify small molecule HDAC inhibitors (AID 1259364; active = well fitted curve in the direction sought with a large enough effect in the repeat runs; an effect the other way counts as inactive or inconclusive; note: top concentration of the series differs between compounds; nearly all actives have a fitted effect of over 45% in size)
Outline: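 Wild-type HCT-116 cells were plated overnight, exposed to compounds for 2 h at 37 °C, then given HDAC-Glo class I/II luminogenic reagent for 30 min at room temperature before luminescence was read.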

[6] = qHTS assay to identify small molecule agonists of the sonic hedgehog signaling (Shh) pathway (AID 1259368); note: nearly all actives have a fitted effect of over 15% in size
Outline: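 NIH/3T3-derived 3T3Gli1-Luc cells carrying a stably integrated Gli1 response element–firefly luciferase reporter were plated, left 4 hr at 37 C, then given compounds in DMSO for 24 hr. Luminescence was read 30 min after adding luciferase reagent.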

[7] = Caspase-3/7 induction in HepG2 cells by small molecules, qHTS assay (AID 1346978; active = well fitted curve in the direction sought with a large enough effect in the repeat runs; an effect the other way counts as inactive or inconclusive; note: nearly all actives have a fitted effect of over 15% in size)
Outline: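 Wild-type HepG2 cells (2,000/well) were settled 5 h at 37 C, 5% CO2, then exposed to compounds in DMSO for 17 h. Caspase-3/7 activity was read by luminescence 30 min after adding Caspase-Glo 3/7 reagent at room temperature.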

[8] = Caspase-3/7 induction in CHO-K1 cells by small molecules, qHTS assay (AID 1346980; active = well fitted curve in the direction sought with a large enough effect in the repeat runs; an effect the other way counts as inactive or inconclusive; note: nearly all actives have a fitted effect of over 15% in size)
Outline: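 Wild-type cells were seeded at 1,500 per well and settled 5 hr at 37 C, 5% CO2, then exposed to DMSO-dissolved compounds for 17 hr. Caspase-Glo 3/7 reagent was added, and luminescence was read after 30min at room temperature.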

[9] = molecular target: Acetylcholinesterase (Homo sapiens) (UniProt P22303); experiment: Acetylcholinesterase (AChE) small molecule antagonists: colormetric cell-based qHTS assay (AID 1347395); note: nearly all actives have a fitted effect of over 30% in size
Outline: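 In this cell-based qHTS, attached SH-SY5Y cells were treated with test chemicals for 30 min, after which acetylthiocholine hydrolysis was followed by DTNB colour development over 90 min at 37 C.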

[10] = molecular target: Acetylcholinesterase (Homo sapiens) (UniProt P22303); experiment: Acetylcholinesterase (AChE) small molecule antagonists: enzyme-based qHTS assay (AID 1347397); details: Potency: AChE enzyme activity inhibition; outcome: AChE enzyme activity inhibition; note: nearly all actives have a fitted effect of over 55% in size; note: potency is the fitted concentration of half-maximal effect
Outline: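 Human recombinant acetylcholinesterase; substrate acetylthiocholine; thiocholine quantified with DTNB (colorimetric). Compound preincubation 30 min RT; reaction 10 min RT.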

[11] = molecular target: Acetylcholinesterase (Homo sapiens) (UniProt P22303); experiment: Acetylcholinesterase (AChE) small molecule antagonists: fluorescence cell-based qHTS assay (AID 1347398); details: Potency: AChE activity; outcome: AChE activity; note: nearly all actives have a fitted effect of over 50% in size
Outline: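 Thiocholine generated from acetylthiocholine by SH-SY5Y cell AChE is detected with Thiolite Green (Ex/Em 490/520 nm) after 40 min at room temperature, following 30 min compound pretreatment at 37 C.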

[12] = molecular target: Acetylcholinesterase (Homo sapiens) (UniProt P22303); experiment: Acetylcholinesterase (AChE) small molecule antagonists: enzyme-based qHTS assay with human liver microsomes (AID 1347399); details: Potency: qHTS inhibition; outcome: qHTS inhibition; note: nearly all actives have a fitted effect of over 60% in size; note: potency is the fitted concentration of half-maximal effect
Outline: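 Recombinant human AChE (50 mU/mL in the enzyme mix) and human liver microsomes (0.25 mg/mL final) were preincubated with compound and NADPH (0.25 mg/mL final) for 30 min at 37 C. Acetylthiocholine/DTNB was then added; thiocholine was read colorimetrically after 10 min at room temperature.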

[13] = molecular target: Cytochrome P450 1A2 (Homo sapiens) (UniProt P05177); experiment: Cytochrome P450 Family 1 Subfamily A Member 2 (CYP1A2) small molecule antagonists: luciferase reporter qHTS assay (AID 1671199; active = well fitted curve in the direction sought with a large enough effect in the repeat runs; an effect the other way counts as inactive or inconclusive; note: nearly all actives have a fitted effect of over 50% in size; note: potency is the fitted concentration of half-maximal effect)
Outline: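 Human CYP1A2 activity measured with a P450-Glo proluciferin substrate; compounds in DMSO preincubated 10 min at room temperature with enzyme-substrate mix, then NADPH regeneration system added for 1 h. Luciferin detection reagent, 20 min, luminescence read.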

[14] = qHTS assay to identify small molecule agonists of the estrogen related receptor (ERR) signaling pathway (AID 1224820; active = well fitted curve in the direction sought with a large enough effect in the repeat runs; an effect the other way counts as inactive or inconclusive)
Outline: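 Cells: ERR line from NTP, 2,000/well. Pre-incubation 6 h, 37 C/5% CO2. Compound (DMSO) pin transfer, 18 h 37 C. One-Glo, 30 min RT, luminescence.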

[15] = qHTS assay to identify small molecule antagonists of the estrogen related receptor signaling pathway with the pleiotropic PPARgamma coactivator (PGC) cell viability counter screen (AID 1224822; active = well fitted curve in the direction sought with a large enough effect in the repeat runs; an effect the other way counts as inactive or inconclusive;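 note: viability read after 17.5 h compound exposure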)
Outline: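 PGC/ERR cells were seeded at 2,000 cells/well, rested 6 h at 37 C/5% CO2, then given compounds in DMSO by pin tool and incubated 17.5 h at 37 C. Viability came from CellTiter-Fluor fluorescence after 30 min.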

[16] = qHTS assay to identify small molecule agonists of the estrogen related receptor signaling pathway with the pleiotropic PPARgamma coactivator (PGC) (AID 1224823; active = well fitted curve in the direction sought with a large enough effect in the repeat runs; an effect the other way counts as inactive or inconclusive)
Outline: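 Steps: plate PGC/ERR cells at 2,000 cells/well; incubate 6 h, 37 C/5% CO2; pin-transfer compounds (DMSO); incubate 18 h, 37 C; add One-Glo; 30 min RT; read luminescence.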

[17] = qHTS assay to identify small molecule HDAC inhibitors - cell viability counter screen (AID 1259365; active = well fitted curve in the direction sought with a large enough effect in the repeat runs; an effect the other way counts as inactive or inconclusive; note: nearly all actives have a fitted effect of over 50% in size)
Outline: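 To flag cytotoxic hits, 1,500 wild-type HCT-116 cells per well, plated the day before, receive test compounds for 2hr at 37 C before CellTiter-Glo reagent and a luminescence read.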

[18] = qHTS assay to identify small molecule antagonists of the estrogen related receptor (ERR) signaling pathway (AID 1224819; active = well fitted curve in the direction sought with a large enough effect in the repeat runs; an effect the other way counts as inactive or inconclusive; note: nearly all actives have a fitted effect of over 50% in size; note: potency is the fitted concentration of half-maximal effect;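 for activity change, negative = inhibition: luminescence from an ERR-driven luciferase reporter measured with One-Glo reagent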)
Outline: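 ERR reporter cells were plated at 2,000 cells/well and left 6 h at 37 C/5% CO2 before pin-tool transfer of compounds in DMSO. After 18 h at 37 C, One-Glo was added and luminescence was read 30 min later at room temperature.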

[19] = system: estrogen-related receptor alpha (ERRalpha) with PGC-1alpha coactivator, human; experiment: qHTS assay to identify small molecule antagonists of the estrogen related receptor signaling pathway with the pleiotropic PPARgamma coactivator (PGC) (AID 1224821); note: nearly all actives have a fitted effect of over 50% in size; note: potency is the fitted concentration of half-maximal effect;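 for activity change, negative = inhibition: lower luminescence signal means antagonism of PGC/ERR signalling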
Outline: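 Luminescent read-out (One-Glo, 30 min at room temperature) following 18 h treatment of PGC/ERR cells at 37 C with compounds delivered in DMSO. Cells had settled 6 h at 37 C/5% CO2 before dosing.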
% is set by controls: 0 for no effect and ±100 for the full control effect.

Sequence of Cytochrome P450 1A2 (Homo sapiens) (P05177 whole entry, looked up): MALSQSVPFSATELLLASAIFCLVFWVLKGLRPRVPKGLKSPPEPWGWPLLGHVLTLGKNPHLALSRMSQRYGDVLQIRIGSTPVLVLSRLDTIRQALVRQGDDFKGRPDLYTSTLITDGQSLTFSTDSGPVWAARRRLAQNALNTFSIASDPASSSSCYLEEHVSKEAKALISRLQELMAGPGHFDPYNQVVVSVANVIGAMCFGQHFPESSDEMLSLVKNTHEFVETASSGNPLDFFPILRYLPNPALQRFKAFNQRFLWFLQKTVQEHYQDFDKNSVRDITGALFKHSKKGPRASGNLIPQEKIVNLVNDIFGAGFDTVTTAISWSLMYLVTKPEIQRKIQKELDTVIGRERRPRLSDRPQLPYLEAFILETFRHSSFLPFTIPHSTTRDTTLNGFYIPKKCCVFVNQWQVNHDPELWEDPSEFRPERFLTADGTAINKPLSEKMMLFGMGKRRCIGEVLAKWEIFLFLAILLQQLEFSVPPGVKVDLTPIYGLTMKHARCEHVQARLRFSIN
Sequence of Acetylcholinesterase (Homo sapiens) (P22303 whole entry, looked up): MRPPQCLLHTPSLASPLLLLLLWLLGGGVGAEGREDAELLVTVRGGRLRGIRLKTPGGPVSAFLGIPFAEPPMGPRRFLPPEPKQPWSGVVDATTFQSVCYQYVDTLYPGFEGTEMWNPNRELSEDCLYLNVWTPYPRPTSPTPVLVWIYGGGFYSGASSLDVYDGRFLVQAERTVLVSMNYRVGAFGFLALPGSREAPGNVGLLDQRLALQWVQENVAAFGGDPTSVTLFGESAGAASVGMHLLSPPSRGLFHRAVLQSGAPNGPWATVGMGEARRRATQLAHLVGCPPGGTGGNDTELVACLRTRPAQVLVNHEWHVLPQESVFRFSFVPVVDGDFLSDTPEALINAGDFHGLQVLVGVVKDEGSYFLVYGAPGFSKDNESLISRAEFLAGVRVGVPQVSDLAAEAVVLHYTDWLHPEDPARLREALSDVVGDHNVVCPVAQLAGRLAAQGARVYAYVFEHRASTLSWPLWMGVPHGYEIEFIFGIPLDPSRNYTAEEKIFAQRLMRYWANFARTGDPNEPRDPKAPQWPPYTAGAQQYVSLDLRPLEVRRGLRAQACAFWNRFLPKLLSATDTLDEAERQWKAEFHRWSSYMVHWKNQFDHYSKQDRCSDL

O=S(=O)(C(Cl)(Cl)Cl)C(Cl)(Cl)Cl
active: Potency [3] 34.7 µM | Potency [13] 22.4 µM
inactive: activity change, positive = activation [1] -70.9% | Potency [2] | Potency [4] | outcome [5] | outcome [6] | Potency [7] | outcome [8] | Potency [9] | Potency [10] | Potency [11] | Potency [12]

CCc1cccc(CC)c1N
inactive: Potency [9] | Potency [10] | Potency [11] | Potency [12]

Nc1ccc([N+](=O)[O-])cc1
active: Potency [3] 43.6 µM | Potency [13] 39.9 µM
inactive: Potency [14] | Potency [15] | Potency [16] | activity change, positive = activation [1] -29.9% | Potency [2] | outcome [5] | outcome [17] | outcome [6] | outcome [8] | Potency [9] | Potency [10] | Potency [11] | Potency [12]

CO/C=C(/C(=O)OC)c1ccccc1Oc1cc(Oc2ccccc2C#N)ncn1
active: Potency [18] 4.86 µM | Potency [19] 8.31 µM | Potency [13] 41.4 µM
inactive: Potency [14] | Potency [16] | activity change, positive = activation [1] -64.5% | Potency [2] | Potency [3] | outcome [5] | outcome [17] | outcome [6] | Potency [7] | outcome [8] | Potency [9] | Potency [10] | Potency [11] | Potency [12]

ClC1=C(Cl)C(Cl)(Cl)C(Cl)=C1Cl
inactive: Potency [7] | Potency [9] | Potency [10] | Potency [11] | Potency [12]

Cc1c(N)cccc1[N+](=O)[O-]
inactive: Potency [9] | Potency [10] | Potency [11] | Potency [12]

Cc1ccc2nc3sc(=O)sc3nc2c1
active: Potency [13] 13.5 µM
inactive: cytotoxicity [2] -0.433% [at 15.8 µM] | cytotoxicity increase [3] -5.93% [at 15.8 µM] | activity change, negative = cytotoxicity [4] 1.06% [at 19 µM] | activity change, negative = inhibition [5] -12.7% [at 19 µM] | activity change, negative = cytotoxicity [17] 4.09% [at 19 µM] | activity change [6] 2.66% [at 18.9 µM] | caspase activation [7] 0.305% [at 19 µM] | caspase-3/7 activation [8] -0.994% [at 19 µM] | activity, negative = inhibition [9] -0.0538% [at 23.6 µM] | activity change, negative = inhibition [10] 0% [at 23.6 µM] | activity change, negative = inhibition [12] -0.324% [at 23.6 µM]

O=C1C(I)=CC(=C(c2cc(I)c(O)c(I)c2)c2ccccc2C(=O)O)C=C1I
inactive: Potency [2] | Potency [3] | Potency [4] | outcome [5] | outcome [17] | outcome [6] | Potency [7] | outcome [8] | Potency [9] | Potency [11] | Potency [12] | Potency [13]
active: Potency [10] 34.7 µM

Cc1nnc2n1-c1sc(CCc3ccc(CC(C)C)cc3)cc1C(c1ccccc1Cl)=NC2C (configuration not stated)
inactive: activity change, positive = activation [1] -59.4% [at 42.5 µM] | Potency [2] | Potency [3] | Potency [4] | outcome [5] | outcome [17] | outcome [6] | outcome [8] | Potency [9] | Potency [10] | Potency [11] | Potency [12] | Potency [13]

Cc1cc(C(C)(C)c2ccc(O)c(C)c2)ccc1O
inactive: activity change, positive = activation [1] -66.8% | Potency [2] | Potency [3] | Potency [4] | outcome [5] | outcome [17] | outcome [6] | outcome [8] | Potency [9] | Potency [10] | Potency [11] | Potency [12]
active: Potency [13] 33.9 µM

CCCCC(CC)COC(=O)c1ccc(C(=O)OCC(CC)CCCC)cc1 (configuration not stated)
inactive: activity change, positive = activation [1] 0.923% | Potency [9] | Potency [11] | Potency [12]

O=C1OC(=O)c2c(Cl)c(Cl)c(Cl)c(Cl)c21
inactive: activity change, positive = activation [1] -2.98% | Potency [7] | Potency [9] | Potency [10] | Potency [11] | Potency [12]

ClC(Cl)=C(c1ccc(Cl)cc1)c1ccccc1Cl
inactive: Potency [2] | Potency [3] | Potency [4] | outcome [5] | outcome [17] | outcome [6] | Potency [7] | outcome [8] | Potency [9] | Potency [10] | Potency [11] | Potency [12] | Potency [13]

C[C@]12CC[C@@H](O)C[C@@H]1CC[C@@H]1[C@@H]2CC[C@]2(C)C(=O)CC[C@@H]12
inactive: Potency [2] | Potency [3] | Potency [4] | outcome [5] | outcome [17] | outcome [6] | Potency [7] | outcome [8]

COc1ccc(C(c2ccc(OC)cc2)C(Cl)(Cl)Cl)cc1
active: Potency [13] 25 µM
inactive: Potency [18] | Potency [19] | Potency [15] | Potency [16] | activity change, positive = activation [1] -35.3% | Potency [2] | Potency [3] | Potency [4] | outcome [17] | outcome [6] | Potency [7] | outcome [8] | Potency [9] | Potency [10] | Potency [11] | Potency [12]

Brc1cc(Br)cc(Br)c1
inactive: activity change, positive = activation [1] -1.12% | Potency [7] | Potency [9] | Potency [11] | Potency [12]

OC(Cc1ccccc1Cl)(Cn1[nH]cnc1=S)C1(Cl)CC1 (configuration not stated)
inactive: Potency [2] | Potency [3] | Potency [4] | outcome [5] | outcome [17] | outcome [6] | Potency [7] | outcome [8] | Potency [9] | Potency [10] | Potency [11] | Potency [12]

Nc1ccc(Cl)cc1[N+](=O)[O-]
inactive: Potency [9] | Potency [10] | Potency [11] | Potency [12]

O=C(c1ccccc1)C(Cl)Cl
inactive: activity change, positive = activation [1] -27.3% | Potency [2] | Potency [3] | Potency [4] | outcome [5] | outcome [6] | Potency [7] | outcome [8] | Potency [9] | Potency [10] | Potency [11] | Potency [12]
active: Potency [13] 31.7 µM

Cc1ccc(N(SC(F)(Cl)Cl)S(=O)(=O)N(C)C)cc1
active: Potency [12] 71 µM | Potency [13] 22.4 µM
inactive: activity change, positive = activation [1] -74.2% | Potency [2] | Potency [3] | Potency [4] | outcome [5] | outcome [6] | Potency [7] | outcome [8] | Potency [9]
